Active and inactive are the calls of the source. Rule for the calls: active = hit-call score of the fitted dose curve at least 0.9, where 1 is the maximum; inactive = score below 0.9.
Assays:
[1] = ATG_PBREM_CIS: Attagene CIS-FACTORIAL HepG2 Assay for human Phenobarbital-responsive Enhancer Module (PBREM) (AID 2282955); settings: HepG2 PBREM cis-reporter, Attagene multiplexed transcription; actives raise or lower the signal
Method in brief: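 Cells were transfected with cis-element reporter units and treated for 24 h, after which RNA was extracted and reporter transcripts measured by RT-PCR and capillary electrophoresis.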

[2] = biological target: Paired box protein Pax-6 (Homo sapiens) (UniProt P26367); experiment: ATG_Pax6_CIS: Attagene CIS-FACTORIAL HepG2 Assay for human Paired Box 6 (PAX6) (AID 2282956); settings: HepG2 CIS-FACTORIAL PAX6 reporter transcription, RNA readout; actives raise or lower the signal
Chain of Paired box protein Pax-6 (Homo sapiens) (P26367 whole entry, looked up): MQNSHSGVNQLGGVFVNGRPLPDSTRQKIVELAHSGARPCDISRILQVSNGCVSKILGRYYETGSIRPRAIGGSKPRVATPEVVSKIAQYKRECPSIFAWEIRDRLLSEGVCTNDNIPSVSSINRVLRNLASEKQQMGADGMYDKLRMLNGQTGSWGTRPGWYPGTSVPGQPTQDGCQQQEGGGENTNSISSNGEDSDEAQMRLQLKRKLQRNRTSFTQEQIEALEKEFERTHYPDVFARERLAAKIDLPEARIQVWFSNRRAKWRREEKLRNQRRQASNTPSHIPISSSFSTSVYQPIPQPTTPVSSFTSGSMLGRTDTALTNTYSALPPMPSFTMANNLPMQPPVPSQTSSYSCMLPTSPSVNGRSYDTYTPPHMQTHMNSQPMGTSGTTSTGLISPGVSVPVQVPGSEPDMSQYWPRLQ
Method in brief: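 Readout: reporter transcript fluorescence after RT-PCR and capillary electrophoresis. Cells: HepG2, transiently transfected with cis-regulated MRTUs. Exposure 24 h. Gain or loss of signal fitted bidirectionally relative to DMSO.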

[3] = ATG_PXRE_CIS: Attagene CIS-FACTORIAL HepG2 Assay for human Pregnane X Receptor Element (PXRE) (AID 2282957); settings: HepG2 Attagene CIS-FACTORIAL PXRE reporter, mRNA; actives raise or lower the signal
Method in brief: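 Read-out: fluorescence of reporter-specific RT-PCR products resolved by capillary electrophoresis, fitted bidirectionally relative to DMSO. Human HepG2 liver cells carried transfected cis-promoter reporter units and were exposed to chemicals for 24 h.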

[4] = ATG_PPRE_CIS: Attagene CIS-FACTORIAL HepG2 Assay for human Peroxisome Proliferator-activated Response Element (PPRE) (AID 2282958); settings: HepG2 PPRE cis-element reporter, Attagene transcription factor profiling; actives raise or lower the signal
Method in brief: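 In this cell-based multiplex, a PPRE cis element drives a reporter sequence in transiently transfected HepG2 cells. Following 24 h treatment, labeled cDNA amplicons are sized and quantified by capillary electrophoresis, with DMSO defining baseline.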

[5] = ATG_RORE_CIS: Attagene CIS-FACTORIAL HepG2 Assay for human RAR-related Orphan Receptor Element (RORE) (AID 2282959); settings: HepG2 Attagene cis-factorial RORE reporter, mRNA; actives raise or lower the signal
Method in brief: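 Endogenous factor activity at a cis response element is read as reporter transcript levels in HepG2 cells, 24 h post-dose. Transcripts are quantified by RT-PCR with capillary electrophoresis, and data fitted in both directions against DMSO.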

[6] = ATG_Sox_CIS: Attagene CIS-FACTORIAL HepG2 Assay for human SRY-box transcription factor (SOX) (AID 2282960); settings: HepG2 Attagene cis-factorial SOX reporter, mRNA; actives raise or lower the signal
Method in brief: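 Measures mRNA induction of a SOX1-associated reporter in HepG2 after 24 h dosing. Fluorescently labelled RT-PCR fragments are separated by capillary electrophoresis, and gain or loss relative to DMSO control is fitted.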

[7] = biological target: Transcription factor Sp1 (Homo sapiens) (UniProt P08047); experiment: ATG_Sp1_CIS: Attagene CIS-FACTORIAL HepG2 Assay for human Specificity Protein 1 (Sp1) (AID 2282961); settings: HepG2 Sp1 cis-reporter transcription, actives raise or lower the signal
Chain of Transcription factor Sp1 (Homo sapiens) (P08047 whole entry, looked up): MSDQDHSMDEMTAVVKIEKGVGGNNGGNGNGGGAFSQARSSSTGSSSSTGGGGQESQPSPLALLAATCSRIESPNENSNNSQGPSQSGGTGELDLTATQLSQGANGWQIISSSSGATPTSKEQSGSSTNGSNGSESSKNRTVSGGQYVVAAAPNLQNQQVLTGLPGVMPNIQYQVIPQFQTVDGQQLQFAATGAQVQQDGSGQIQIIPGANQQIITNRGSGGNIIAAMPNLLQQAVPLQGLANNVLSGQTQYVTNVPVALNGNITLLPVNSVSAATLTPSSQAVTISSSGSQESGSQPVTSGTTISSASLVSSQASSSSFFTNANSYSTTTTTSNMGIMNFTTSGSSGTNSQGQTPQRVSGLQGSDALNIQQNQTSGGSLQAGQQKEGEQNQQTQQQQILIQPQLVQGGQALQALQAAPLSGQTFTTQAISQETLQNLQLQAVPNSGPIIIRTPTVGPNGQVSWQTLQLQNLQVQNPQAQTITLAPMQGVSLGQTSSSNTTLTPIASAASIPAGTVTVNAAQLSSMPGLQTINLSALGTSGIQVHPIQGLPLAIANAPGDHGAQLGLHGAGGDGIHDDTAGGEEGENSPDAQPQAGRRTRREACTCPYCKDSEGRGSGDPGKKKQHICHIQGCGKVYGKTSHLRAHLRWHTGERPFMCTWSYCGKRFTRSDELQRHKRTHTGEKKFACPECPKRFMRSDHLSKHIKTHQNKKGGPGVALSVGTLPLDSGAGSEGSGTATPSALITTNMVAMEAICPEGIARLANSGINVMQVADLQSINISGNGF
Method in brief: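 Cells: HepG2, transiently transfected with cis-regulated multiplexed reporters. Exposure: 24 h. Detection: reporter transcripts amplified, fluorescently labeled, restriction-digested and sized by capillary electrophoresis. Analysis: bidirectional fit relative to DMSO.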

[8] = ATG_SREBP_CIS: Attagene CIS-FACTORIAL HepG2 Assay for human Sterol Regulatory Element Binding (SREBP) (AID 2282962); settings: HepG2 Attagene cis-factorial SREBP reporter, mRNA; actives raise or lower the signal
Method in brief: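 Readout: fluorescent reporter-transcript peaks resolved by capillary electrophoresis after RT-PCR. Cells were human HepG2 carrying transfected cis-promoter reporter constructs, dosed for 24 h. Gain or loss of signal was fitted against DMSO controls.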

[9] = biological target: Signal transducer and activator of transcription 3 (Homo sapiens) (UniProt P40763); experiment: ATG_STAT3_CIS: Attagene CIS-FACTORIAL HepG2 Assay for human Signal Transducer and Activator of Transcription 3 (STAT3) (AID 2282963); settings: HepG2, Attagene cis-factorial STAT3 reporter transcription; actives raise or lower the signal
Chain of Signal transducer and activator of transcription 3 (Homo sapiens) (P40763 whole entry, looked up): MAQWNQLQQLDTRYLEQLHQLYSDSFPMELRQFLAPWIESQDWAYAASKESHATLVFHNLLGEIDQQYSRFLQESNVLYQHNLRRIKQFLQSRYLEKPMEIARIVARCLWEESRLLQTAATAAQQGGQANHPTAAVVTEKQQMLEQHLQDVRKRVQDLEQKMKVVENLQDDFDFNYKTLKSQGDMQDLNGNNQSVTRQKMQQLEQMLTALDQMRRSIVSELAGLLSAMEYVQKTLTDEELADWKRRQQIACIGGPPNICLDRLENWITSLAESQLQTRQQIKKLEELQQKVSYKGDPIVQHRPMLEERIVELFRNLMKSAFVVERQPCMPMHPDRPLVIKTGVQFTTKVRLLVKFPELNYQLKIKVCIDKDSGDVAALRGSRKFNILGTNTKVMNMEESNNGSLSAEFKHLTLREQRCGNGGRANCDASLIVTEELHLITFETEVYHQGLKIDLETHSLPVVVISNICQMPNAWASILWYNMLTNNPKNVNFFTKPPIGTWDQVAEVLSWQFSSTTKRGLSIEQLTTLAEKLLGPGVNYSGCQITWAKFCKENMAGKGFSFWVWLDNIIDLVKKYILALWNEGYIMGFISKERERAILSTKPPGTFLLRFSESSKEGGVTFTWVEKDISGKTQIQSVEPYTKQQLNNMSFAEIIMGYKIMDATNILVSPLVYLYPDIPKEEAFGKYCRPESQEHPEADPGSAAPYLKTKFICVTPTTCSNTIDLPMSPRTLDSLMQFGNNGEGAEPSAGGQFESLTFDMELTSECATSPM
Method in brief: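 Readout is reporter transcript quantified by RT-PCR and capillary electrophoresis, with 6-FAM primer extension and HpaI digestion. Total RNA is taken 24 h after dosing transiently transfected HepG2 carrying cis-regulated reporter units. Bidirectional fit against DMSO.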

[10] = ATG_TA_CIS: Attagene CIS-FACTORIAL HepG2 Assay for human TA Basal Promoter (AID 2282964); settings: HepG2 Attagene CIS-factorial TA basal promoter reporter; actives raise or lower the signal
Method in brief: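 HepG2 cells transiently transfected with multiplexed cis-promoter reporter units, dosed 24 h. Reporter mRNA measured by RT-PCR, 6-FAM labelling, HpaI digestion and capillary electrophoresis; bidirectional fit versus DMSO baseline, serving as background control.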

SMILES: CC(C)NC(=O)N1CC(=O)N(c2cc(Cl)cc(Cl)c2)C1=O
- AC50 [1]: 11.8 µM (active)
- outcome [2]: inactive
- AC50 [3]: 5.44 µM (active)
- AC50 [4]: 23.2 µM (active)
- outcome [5]: inactive
- outcome [6]: inactive
- outcome [7]: inactive
- outcome [8]: inactive
- outcome [9]: inactive
- outcome [10]: inactive

SMILES: CC(C)N1C(=O)N(c2ccccc2)CSC1=NC(C)(C)C
- outcome [1]: inactive
- outcome [2]: inactive
- AC50 [3]: 0.666 µM (active)
- outcome [4]: inactive
- outcome [5]: inactive
- outcome [6]: inactive
- outcome [7]: inactive
- outcome [8]: inactive
- outcome [9]: inactive
- outcome [10]: inactive

SMILES: C=CCOC(=O)C(C)(C)OC(=O)c1cc(-n2c(=O)cc(C(F)(F)F)n(C)c2=O)ccc1Cl
- outcome [1]: inactive
- outcome [2]: inactive
- AC50 [3]: 1.49 µM (active)
- outcome [4]: inactive
- outcome [5]: inactive
- outcome [6]: inactive
- outcome [7]: inactive
- outcome [8]: inactive
- outcome [9]: inactive
- outcome [10]: inactive

SMILES: CCCCC(C#N)(Cn1cncn1)c1ccc(Cl)cc1 (stereo not given)
- outcome [1]: inactive
- outcome [2]: inactive
- AC50 [3]: 13.8 µM (active)
- outcome [4]: inactive
- outcome [5]: inactive
- outcome [6]: inactive
- outcome [7]: inactive
- AC50 [8]: 12.6 µM (active)
- outcome [9]: inactive
- outcome [10]: inactive

SMILES: COC(=O)NS(=O)(=O)c1ccc(N)cc1
- outcome [1]: inactive
- outcome [2]: inactive
- AC50 [3]: 19.9 µM (active)
- outcome [4]: inactive
- outcome [5]: inactive
- outcome [6]: inactive
- outcome [7]: inactive
- outcome [8]: inactive
- outcome [9]: inactive
- outcome [10]: inactive

SMILES: CCN(CC)c1nc(C)cc(OP(=S)(OC)OC)n1
- outcome [1]: inactive
- outcome [2]: inactive
- AC50 [3]: 3.38 µM (active)
- AC50 [4]: 34.1 µM (active)
- AC50 [5]: 20 µM (active)
- outcome [6]: inactive
- outcome [7]: inactive
- outcome [8]: inactive
- outcome [9]: inactive
- outcome [10]: inactive

SMILES: CCOc1cc(C(C)(C)C)ccc1C1COC(c2c(F)cccc2F)=N1 (stereo not given)
- outcome [1]: inactive
- outcome [2]: inactive
- AC50 [3]: 0.593 µM (active)
- outcome [4]: inactive
- outcome [5]: inactive
- outcome [6]: inactive
- outcome [7]: inactive
- outcome [8]: inactive
- outcome [9]: inactive
- outcome [10]: inactive

SMILES: O=P(O)(O)CCCl
- outcome [1]: inactive
- outcome [2]: inactive
- outcome [3]: inactive
- outcome [4]: inactive
- outcome [5]: inactive
- outcome [6]: inactive
- outcome [7]: inactive
- outcome [8]: inactive
- outcome [9]: inactive
- outcome [10]: inactive

SMILES: COCC(=O)N(c1c(C)cccc1C)C(C)C(=O)OC (stereo not given)
- outcome [1]: inactive
- outcome [2]: inactive
- AC50 [3]: 9.28 µM (active)
- outcome [4]: inactive
- outcome [5]: inactive
- outcome [6]: inactive
- outcome [7]: inactive
- outcome [8]: inactive
- outcome [9]: inactive
- outcome [10]: inactive

SMILES: CC1(C)CCC(=Cc2ccc(Cl)cc2)C1(O)Cn1cncn1 (stereo not given)
- outcome [1]: inactive
- outcome [2]: inactive
- AC50 [3]: 3.16 µM (active)
- AC50 [4]: 29.7 µM (active)
- outcome [5]: inactive
- outcome [6]: inactive
- outcome [7]: inactive
- AC50 [8]: 15 µM (active)
- outcome [9]: inactive
- outcome [10]: inactive

SMILES: O=C(O)c1c(Cl)ccc2cc(Cl)cnc12
- outcome [1]: inactive
- outcome [2]: inactive
- outcome [3]: inactive
- outcome [4]: inactive
- outcome [5]: inactive
- outcome [6]: inactive
- outcome [7]: inactive
- outcome [8]: inactive
- outcome [9]: inactive
- outcome [10]: inactive

SMILES: COc1cc(OC)nc(NC(=O)NS(=O)(=O)c2ncccc2OCC(F)(F)F)n1
- outcome [1]: inactive
- outcome [2]: inactive
- AC50 [3]: 63 µM (active)
- outcome [4]: inactive
- outcome [5]: inactive
- outcome [6]: inactive
- outcome [7]: inactive
- outcome [8]: inactive
- outcome [9]: inactive
- outcome [10]: inactive

SMILES: CCOP(=O)(OCC)Oc1nc(Cl)c(Cl)cc1Cl
- outcome [1]: inactive
- outcome [2]: inactive
- AC50 [3]: 45.7 µM (active)
- AC50 [4]: 29.9 µM (active)
- outcome [5]: inactive
- outcome [6]: inactive
- outcome [7]: inactive
- AC50 [8]: 15.6 µM (active)
- outcome [9]: inactive
- outcome [10]: inactive

SMILES: Cc1c(COC(=O)[C@@H]2[C@H](/C=C(\Cl)C(F)(F)F)C2(C)C)cccc1-c1ccccc1
- AC50 [1]: 11.4 µM (active)
- outcome [2]: inactive
- AC50 [3]: 2.31 µM (active)
- outcome [4]: inactive
- outcome [5]: inactive
- outcome [6]: inactive
- outcome [7]: inactive
- outcome [8]: inactive
- outcome [9]: inactive
- outcome [10]: inactive

SMILES: CC(C)=CC1C(C(=O)OCc2coc(Cc3ccccc3)c2)C1(C)C (stereo not given)
- AC50 [1]: 14.6 µM (active)
- outcome [2]: inactive
- AC50 [3]: 5.63 µM (active)
- AC50 [4]: 11.2 µM (active)
- outcome [5]: inactive
- outcome [6]: inactive
- outcome [7]: inactive
- outcome [8]: inactive
- outcome [9]: inactive
- outcome [10]: inactive

SMILES: CS(=O)(=O)c1ccc(C(=O)C2C(=O)CCCC2=O)c([N+](=O)[O-])c1
- outcome [1]: inactive
- outcome [2]: inactive
- outcome [3]: inactive
- outcome [4]: inactive
- outcome [5]: inactive
- outcome [6]: inactive
- outcome [7]: inactive
- outcome [8]: inactive
- outcome [9]: inactive
- outcome [10]: inactive

SMILES: O=C(Nc1ccccc1-c1ccc(Cl)cc1)c1cccnc1Cl
- AC50 [1]: 17.7 µM (active)
- outcome [2]: inactive
- AC50 [3]: 4.77 µM (active)
- outcome [4]: inactive
- outcome [5]: inactive
- outcome [6]: inactive
- AC50 [7]: 19.8 µM (active)
- outcome [8]: inactive
- outcome [9]: inactive
- outcome [10]: inactive

Reference: PubChem BioAssay (EPA / NIEHS)
